Experimental data reported in PubChem BioAssay (EPA / NIEHS).
Where “and” joins values, the source holds several entries; their conditions need not be identical. Equal values may be shown once. Records with an inconclusive call do not appear. Where a structure was tested more than once in an assay, its records may differ in their call. Calls of active or inactive are those of the source. Rule for the calls: active = hit-call score of the fitted dose curve at least 0.9, where 1 is the maximum; inconclusive = response in the unintended direction; inactive = score below 0.9.

assay: TOX21_p53_BLA_p5_viability: Viability Assessment in the Tox21 HCT-116 p53 Agonism Beta-lactamase Assay, Phase 5 (AID 2283600)
From the text: TOX21_p53_BLA_p5 is a cell-based, single-readout assay that uses HCT116, a human intestinal cell line, […] in a 1536-well plate.TOX21_p53_BLA_p5_viability is an assay readout measuring cellular ATP content and detected with CellTiter-Glo Luciferase-coupled ATP quantitation.TOX21_p53_BLA_p5_viability used a type of viability reporter where loss-of-signal activity can be used to understand changes in the cell viability. Furthermore, this assay endpoint can be referred to as a secondary readout, because this assay has produced multiple assay endpoints where this one serves a viability function. To generalize the intended target to other relatable targets, this assay endpoint is annotated to the cell cycle intended target family, where the subfamily is cytotoxicity.
Thawing Method: Place 14 mL of pre-warmed thaw medium into a 15 mL of conical tub. Remove the vial of cells to be thawed from liquid nitrogen and thaw rapidly by placing at 37C in a water bath with gentle agitation for 1-2 minutes. Decontaminate the vial by wiping with 70% ethanol before opening in a biological safety cabinet. Transfer the vial contents drop-wise into 14 mL of thaw medium in a sterile 15-mL conical tub. Centrifuge cells at 900 rpm for 4 minutes and resuspend in thaw medium. Transfer contents to the T75 tissue culture flask containing Thaw Medium and place flask in a humidified 37C/5% CO2 incubator. Switch to growth medium at first passage.Propagation Method: Aspirate medium, rinse once in DPBS, add 0.25% Trypsin/EDTA and swirl to coat the cell evenly. Add an equal volume of Growth Medium to inactivate Trypsin after 2-3 minutes incubation at 37C. Centrifuge cells at 900 rpm for 4 minutes and resuspend in growth medium. Cell should be passage or fed at least twice a week.Assay Protocol: Harvest cells from culture in growth medium and resuspend in assay medium. 2.2 Dispense 4000 cells/5 uL/well into 1536-well black/clear bottom plates using a Multidrop dispenser. After the cells were incubated at 37C for 5 hours, 23 nL of compounds dissolved in DMSO were transferred to the assay plate by a PinTool resulting in a 217-fold dilution. Incubate the plates for 16 hours at 37C, 5% CO2. Add 1 uL of 6X LiveBLAzer FRET B/G (CCF4-AM) Substrate Mixture to each well using a BioRAPTR dispenser and incubate the plates at room temperature for 2 hours. Measure fluorescence intensity at 460 and 530 nm emission and 405 nm excitation by an Envision detector. Data is expressed as the ratio of 460nm/530nm emissions. Add 4 uL of Cell-titer Glo to each well using BioRAPTR and incubate the plates at room temperature for […]. For cell viability readout that measures cytotoxicity, 4 ul/well of CellTiter-Glo reagent was added into the assay plates using a Flying Reagent Dispenser. After 30 min incubation at room temperature, the luminescence intensity in the plates was measured using a ViewLux plate reader.

Compound | outcome | AC50
CCOC(=O)CC(CC(=O)OCC)(OC(C)=O)C(=O)OCC | inactive | 
CN(C)c1ccc(Cc2ccc(N(C)C)cc2)cc1 | inactive | 
CC[C@H]1OC(=O)[C@H](C)[C@@H](O[C@H]2C[C@@](C)(OC)[C@@H](O)[C@H](C)O2)[C@H](C)[C@@H](O[C@@H]2O[C@H](C)C[C@H](N(C)C)[C@H]2O)[C@](C)(O)C[C@@H](C)C(=O)[C@H](C)[C@@H](O)[C@]1(C)O | inactive | 
O=C(OC[C@H]1O[C@@H](OC(=O)c2cc(O)c(O)c(OC(=O)c3cc(O)c(O)c(O)c3)c2)[C@H](OC(=O)c2cc(O)c(O)c(OC(=O)c3cc(O)c(O)c(O)c3)c2)[C@@H](OC(=O)c2cc(O)c(O)c(OC(=O)c3cc(O)c(O)c(O)c3)c2)[C@@H]1OC(=O)c1cc(O)c(O)c(OC(=O)c2cc(O)c(O)c(O)c2)c1)c1cc(O)c(O)c(OC(=O)c2cc(O)c(O)c(O)c2)c1 | inactive | 6.49 µM (active)
Cc1ccc(N)cc1O | inactive | 
CC[C@H](C)C(=O)O[C@H]1C[C@@H](C)C=C2C=C[C@H](C)[C@H](CC[C@@H]3C[C@@H](O)CC(=O)O3)[C@H]21 | inactive | 91.2 µM (active) and 33.6 µM (active)
CC(C)CCO | inactive | 
O=C(CCCCCCCCc1cccnc1)N1CCC(C=C(c2ccccc2)c2ccccc2)CC1 |  | 13.9 µM (active)
Nc1cccc(N)c1 | inactive | 
CCCCCCCCO | inactive | 
CCCCC(CC)COC(=O)c1ccc(C(=O)OCC(CC)CCCC)cc1 (stereo not given) | inactive | 
CC(C)=CCCC(C)CCO (stereo not given) | inactive | 
CCN(C(=O)c1cc(C)cc(OC[C@H](C)Nc2ccncc2)c1)C(C)C | inactive | 
CCOC(=O)c1ccc(C2CCC(NC[C@H](O)COc3ccc(O)c(NS(C)(=O)=O)c3)CC2)cc1 (stereo not given in full) | inactive | 
CCCCCCc1ccc(O)cc1O | inactive | 74.9 µM (active)
O=C(O)CCN(C1(C(=O)NO)CCCC1)S(=O)(=O)c1ccc(Oc2ccc(F)cc2)cc1 | inactive | 
C1N2CN3CN1CN(C2)C3 | inactive | 
CC(C)CC(C)(O)C#CC(C)(O)CC(C)C (stereo not given) | inactive | 
Fc1ccccc1[C@@H](F)COC1CCC(Nc2ncnc3[nH]ncc23)CC1 (stereo not given in full) | inactive | 

Compound | outcome | AC50
Cc1ccc(C)c(O)c1 | inactive | 
O=C(O)CC(O)C(=O)O (stereo not given) | inactive | 
C[C@](N)(Cc1ccc(O)c(O)c1)C(=O)O | inactive | 
CCOc1cccc(-n2cc(C(=O)N3CCN(c4cc(C(=O)O)c5ccccc5c4)CC3)nc2-c2ccc(C)cc2)c1 |  | 36.4 µM (active)
CC1(C)C(=O)N(Br)C(=O)N1Br | inactive | 
Nc1ccc(Nc2ccccc2)cc1 | inactive | 
CC(O)CN(CCN(CC(C)O)CC(C)O)CC(C)O (stereo not given) | inactive | 
NC(=O)NO | inactive | 
CC(C)c1cccc(C(C)C)c1N1C(=O)c2ccc(O)cc2C1=O |  | 79 µM (active)
CCCN(C1CCN(C(=O)C2CCNCC2)CC1)[C@@H]1CCc2ccc(OC)cc2C1 | inactive | 
O=P(OC(CCl)CCl)(OC(CCl)CCl)OC(CCl)CCl | inactive | 
CCOCCO | inactive | 
Cn1c(=O)c2c(ncn2C)n(C)c1=O | inactive | 
COCCOCCOCCOC | inactive | 
Cc1[nH]cnc1C[C@H]1CCc2c(C)c3ccccc3n2C1=O | inactive | 
COc1cccc(-c2ccc(/C=C\CN3CCCCCC3)cc2Cl)c1 | inactive | 
CCC(C)(C)C(=O)O[C@H]1C[C@@H](C)C=C2C=C[C@H](C)[C@H](CC[C@@H]3C[C@@H](O)CC(=O)O3)[C@H]21 | inactive | 
CC1=CC(=O)CC(C)(C)C1 | inactive | 
